Data on five molecules can be found in PubChem BioAssay (NCATS).

The structures appear in SMILES notation. Where “and” joins values, the source holds several entries; their conditions need not be identical. Equal entries are not always repeated. Records with an inconclusive call do not appear. Where a structure was tested more than once in an assay, its records may differ in their call. Values without a mark were called inactive. Calls of active or inactive are those of the source. Calls come from the whole dose curve; as a rule, active = well fitted curve in the direction sought with a large enough effect; inconclusive = small, poorly fitted or top-dose-only effect, or another doubt; inactive = no such curve, though single readings can be large; an effect the other way counts as inactive or inconclusive.

For experiment [1], the system named is W2. The experiment in a line: qHTS profiling for inhibitors of Plasmodium falciparum proliferation (AID 504749). Note: nearly all actives have a fitted effect of over 60% in size. Note: potency is the fitted concentration of half-maximal effect. To be noted: P. falciparum in erythrocytes, SYBR Green DNA, 72 h; series mostly up to 28.7 µM. In short, it runs like this: (§1)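 Quantitative HTS: compounds pinned into medium, infected erythrocytes added (0.3% parasitemia, 2.5% hematocrit), 72 h culture at 37 C under 5% CO2. Saponin/Triton lysis with SYBR Green I, overnight RT, then fluorescence read.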
Background: Quantitative high-throughput screening tests each substance at several concentrations.

The subject of experiment [2] is CRL-7250. The experiment in a line: Cytotoxic Profiling of Annotated Libraries Using Quantitative High-Throughput Screening (AID 1296008). For max response: % is set by controls: 0 for no effect and ±100 for the full control effect. Note: nearly all actives have a fitted effect of over 60% in size. Note: potency is the fitted concentration of half-maximal effect. To be noted: Five cell lines viability, CellTiter-Glo ATP luminescence, 48-72 h; max response: hits give low values. The essentials:
(§2)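 Compounds were pin-transferred onto cells and incubated 48 or 72 hr at 37 degree Celsius, 95% humidity. CellTiter-Glo was added, plates sat 10 min at room temperature, then ATP-coupled luminescence was imaged as the viability read-out.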

The subject of experiment [3] is HEK293. Described as above. Particulars: Five cell lines viability, CellTiter-Glo ATP luminescence, 48-72 h; max response: hits give low values. The essentials: as §2
The subject of experiment [4] is HaCat. The description is as above. Particulars: Five cell lines viability, CellTiter-Glo ATP luminescence, 48-72 h; max response: hits give low values. The essentials:
as §2
(In general: ATP-based viability assays read luminescence as a measure of living cells.)

In experiment [5] the test system is KB-3-1. The description is as above. To be noted: Five cell lines viability, CellTiter-Glo ATP luminescence, 48-72 h; max response: hits give low values. The essentials:
as §2

Experiment [6] relates to NIH3T3. The description is as above. To be noted: Five cell lines viability, CellTiter-Glo ATP luminescence, 48-72 h; max response: hits give low values. In short, it runs like this:
as §2

For experiment [7], the system named is HACAT. The experiment in a line: qHTS assay to identify novel small-molecules to repurpose for Merkel cell carcinoma treatment (AID 1296009). Note: nearly all actives have a fitted effect of over 60% in size. Note: potency is the fitted concentration of half-maximal effect. Particulars: MCC and control cell lines, CellTiter-Glo viability, 72 h; at 44.8 µM (top of the series) unless noted. In short, it runs like this:
(§3)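 Viability readout: ATP luminescence (CellTiter-Glo) after 72 hr drug exposure at 37 degree celsius. Dose-response format was 8 points for NPC and 11 points for MIPE; data normalized to in-plate controls.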

Experiment [8] relates to MCC-13. The description is as above. Particulars: MCC and control cell lines, CellTiter-Glo viability, 72 h; series mostly up to 46 µM. In short, it runs like this: as §3
In experiment [9] the test system is MKL-1. The experiment is described as above. Particulars: MCC and control cell lines, CellTiter-Glo viability, 72 h; series mostly up to 46 µM. In short, it runs like this: as §3
Experiment [10] relates to MKL-2. Described as above. Particulars: MCC and control cell lines, CellTiter-Glo viability, 72 h; series mostly up to 46 µM. The essentials:
as §3

The subject of experiment [11] is NIH3T3. The description is as above. Particulars: MCC and control cell lines, CellTiter-Glo viability, 72 h; at 44.8 µM (top of the series) unless noted. In short, it runs like this:
as §3

Experiment [12] concerns UISO. The description is as above. Particulars: MCC and control cell lines, CellTiter-Glo viability, 72 h; series mostly up to 46 µM. In short, it runs like this:
as §3

Experiment [13] concerns WaGa. Described as above. To be noted: MCC and control cell lines, CellTiter-Glo viability, 72 h; series mostly up to 46 µM. In short, it runs like this: as §3
Experiment [14] relates to C33A. The experiment in a line: Primary qHTS to identify gynecologic anti-cancer compounds using libraries of approved drugs and bioactive compounds (AID 1345084). Note: % is set by controls: 0 for no effect and ±100 for the full control effect; nearly all actives have a fitted effect of over 55% in size. To be noted: Gynecologic cancer cell panel viability, ATPlite luminescence, 48 h; series mostly up to 57.5 µM. In short, it runs like this: (§4)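 Cells, 1,000 per well, were allowed to settle for 16 h at 37 C before compound addition. Five concentrations were tested for 48 h, and viability was read by ATPlite luminescence after 15 min at room temperature.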

Experiment [15] relates to CAOV3. The description is as above. Particulars: Gynecologic cancer cell panel viability, ATPlite luminescence, 48 h; series mostly up to 57.5 µM. The essentials:
as §4

Experiment [16] has as its system CASKI. Described as above. Particulars: Gynecologic cancer cell panel viability, ATPlite luminescence, 48 h; series mostly up to 57.5 µM. In short, it runs like this:
as §4

In experiment [17] the test system is Es-2. The description is as above. To be noted: Gynecologic cancer cell panel viability, ATPlite luminescence, 48 h; series mostly up to 57.5 µM. In short, it runs like this: as §4
The test system of experiment [18] is TAB165. The experiment in a line: qHTS profiling for inhibitors of Plasmodium falciparum proliferation (AID 504749). Note: nearly all actives have a fitted effect of over 60% in size. Note: potency is the fitted concentration of half-maximal effect. To be noted: P. falciparum in erythrocytes, SYBR Green DNA, 72 h; series mostly up to 28.7 µM. In short, it runs like this:
as §1

The test system of experiment [19] is MCC-26. Briefly: qHTS assay to identify novel small-molecules to repurpose for Merkel cell carcinoma treatment (AID 1296009). Note: nearly all actives have a fitted effect of over 60% in size. Note: potency is the fitted concentration of half-maximal effect. To be noted: MCC and control cell lines, CellTiter-Glo viability, 72 h; series mostly up to 46 µM. The essentials: as §3
Experiment [20] concerns HEK293T. The description is as above. To be noted: MCC and control cell lines, CellTiter-Glo viability, 72 h; at 44.8 µM (top of the series) unless noted. In short, it runs like this: as §3

With `CCOC(CN1CCN(CC(C)C(=O)c2ccccc2)CC1)c1ccccc1` (stereo not drawn), in [1], the Potency is 10.7 µM (active). The max response is -5.72% in experiment [2]; -4.15% in experiment [3]; -8.79% in [4]; 0.981% and -11.3% in experiment [5]; -6.68% in [6]. In addition, the outcome in experiment [4], in experiment [6] and in experiment [11] was inactive. For the same molecule, the outcome in experiment [7] is “inactive [at 17.4 µM]”. The Potency result in experiment [8], in [9], in [10], in experiment [12], in experiment [13] and in experiment [14] was “inactive” throughout. Besides, the Potency entry in experiment [15], in [16] and in experiment [17] was “inactive” each time.
Regarding `Nc1ccc(S(=O)(=O)Nc2nccs2)cc1`, the Potency entry in [18], in experiment [1], in experiment [8], in experiment [19], in [9] and in experiment [10] was “inactive” in each case. Also, the Potency result in experiment [12], in [13], in [14], in [15], in experiment [16] and in [17] was “inactive” throughout. Moreover, the max response was 0.415% and -2.54% in experiment [2]; 3.95% and -4.18% in experiment [3]; -0.23% and -23.1% in experiment [4]; -16.1% in [5]; 0.16% and -3.65% in [6]. Also, the result in [5] was inactive.
As for `CCN(CC)C(=O)Nc1ccc(OCC(O)CNC(C)(C)C)c(C(C)=O)c1` (stereo not drawn), the max response in experiment [2] was -2.26% and 4.22%; in [3], -6.49%; in experiment [5] it was 3.46% and 6.71%; in [6], -5.4% and -0.794%. Also, the molecule was called inactive in experiment [3], in [4], in [7] and in experiment [20]. Moreover, the Potency result in experiment [8], in experiment [19], in experiment [9], in experiment [10], in [12] and in [13] was “inactive” throughout. The Potency entry in [14], in experiment [15], in [16] and in experiment [17] was “inactive” throughout.
For the molecule `CCOC(=O)[C@H](CCc1ccccc1)N[C@@H](C)C(=O)N1C(=O)N(C)C[C@H]1C(=O)O`, the Potency entry in experiment [18], in experiment [1], in [8], in [9], in [10] and in experiment [12] was “inactive” throughout. In addition, the Potency entry in experiment [13], in [14], in [15], in experiment [16] and in experiment [17] was “inactive” each time. Further, the max response is 1.6% in experiment [2]; -1.24% in experiment [3]; 0.859% in [4]; 5.5% and 4.49% in experiment [5]; 4.99% in [6]. Also, the molecule was called inactive in experiment [2], in experiment [3], in [4], in experiment [6], in experiment [7] and in experiment [20]. Also, the outcome in experiment [11] was inactive.
In the case of `Cc1cc(C(C#N)c2ccc(Cl)cc2)c(Cl)cc1NC(=O)c1cc(I)cc(I)c1O` (stereo not drawn), the Potency result in experiment [18], in experiment [8], in experiment [19], in experiment [9], in [10] and in experiment [14] was “inactive” in each case. The Potency result in experiment [15], in [16] and in [17] was “inactive” each time. Also, the max response in experiment [2] is -2.5%; in [3], -12.9%; in experiment [4], -17.7%; in experiment [6] it was -5.52%. The result in experiment [2], in experiment [4], in experiment [6], in experiment [7] and in experiment [11] was inactive. Besides, the values for the Potency in experiment [3] and in [13] were 23.7 µM (active) and 10.6 µM (active), respectively.
